From PubChem BioAssay AID1159580 (chemical genetic matrix, 2015)
The whole screen tested about 5,500 compounds, of which about 2,000 (36%) were called active. Not shown: some 18% with an inconclusive outcome. No stated cut-off is given here; in the data, active means normalized growth mostly below about 0.91 (no sharp cut-off); inconclusive means no clear call, values can overlap the other calls; inactive means mostly above about 0.92. The list shows a part of the results.

Test: chemical genetic growth profiling, strain panel (AID 1159580);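 further: tested at 20 µM; growth read once vehicle control cultures reached saturation at 30 °C; 1 = growth at the plate median or of vehicle wells; lower values mean less growth of the strain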
Settings: growth OD
[1] = S. cerevisiae deletion strains, locus YDR150W, strain NUM1, hits give low values
[2] = S. cerevisiae deletion strains, locus YJR075W, strain HOC1, hits give low values
[3] = S. cerevisiae deletion strains, locus YMR307W, strain GAS1, hits give low values

Measured: normalized growth

C=C/C(C)=C/[C@@]1(C)SC(=O)C(C)=C1O
inactive: S. cerevisiae deletion strains, locus YAL040C, strain CLN3, hits give low values 0.998 | S. cerevisiae deletion strains, locus YCL061C, strain MRC1 (second series), hits give low values 1 | [1] 1.01 | S. cerevisiae deletion strains, locus YDR363W, strain ESC2, hits give low values 1.02 | S. cerevisiae deletion strains, locus YER002W, strain NOP16, hits give low values 0.986 | S. cerevisiae deletion strains, locus YGR078C, strain PAC10, hits give low values 1.01 | S. cerevisiae deletion strains, locus YGR229C, strain SMI1, hits give low values 1.01 | [2] 1 | [3] 0.998 | S. cerevisiae deletion strains, locus YNL175C, strain NOP13, hits give low values 0.996 | S. cerevisiae deletion strains, locus YNL197C, strain WHI3, hits give low values 1 | S. cerevisiae deletion strains, locus YNL224C, strain SQS1, hits give low values 1 | S. cerevisiae deletion strains, locus YNL322C, strain KRE1, hits give low values 0.999 | S. cerevisiae deletion strains, locus YOR083W, strain WHI5 (second series), hits give low values 0.999

C/C1=C\CC(C)(C)/C=C/CC2(C)OC2CC1 (stereo not given)
inactive: S. cerevisiae deletion strains, locus YBR021W, strain FUR4, hits give low values 1.02 | S. cerevisiae deletion strains, locus YBR229C, strain ROT2, hits give low values 1.01 | S. cerevisiae deletion strains, locus YCL029C, strain bik1, hits give low values 0.999 | S. cerevisiae deletion strains, locus YDL035C, strain GPR1, hits give low values 0.998 | S. cerevisiae deletion strains, locus YDL074C, strain BRE1, hits give low values 1.01 | S. cerevisiae deletion strains, locus YDL101C, strain DUN1, hits give low values 1.03 | S. cerevisiae deletion strains, locus YDL185W, strain tfp1, hits give low values 1.01 | S. cerevisiae deletion strains, locus YDL192W, strain arf1, hits give low values 1.01 | S. cerevisiae deletion strains, locus YDR101C, strain arx1, hits give low values 0.968 | [1] 1.01 | S. cerevisiae deletion strains, locus YDR162C, strain NBP2, hits give low values 1 | S. cerevisiae deletion strains, locus YDR318W, strain mcm21, hits give low values 0.997 | S. cerevisiae deletion strains, locus YDR388W, hits give low values 1.01 | S. cerevisiae deletion strains, locus YDR502C, strain sam2, hits give low values 1.03 | S. cerevisiae deletion strains, locus YEL061C, strain CIN8, hits give low values 1.01 | S. cerevisiae deletion strains, locus YER110C, hits give low values 1.02 | S. cerevisiae deletion strains, locus YER155C, strain BEM2, hits give low values 1 | S. cerevisiae deletion strains, locus YER167W, strain BCK2, hits give low values 1 | S. cerevisiae deletion strains, locus YGL078C, strain dbp3, hits give low values 1.01 | S. cerevisiae deletion strains, locus YGL086W, strain mad1, hits give low values 1.01 | S. cerevisiae deletion strains, locus YGL248W, strain PDE1, hits give low values 1.04 | S. cerevisiae deletion strains, locus YGR135W, strain pre9, hits give low values 1.05 | S. cerevisiae deletion strains, locus YGR252W, strain gcn5, hits give low values 1.05 | S. cerevisiae deletion strains, locus YHR030C, strain SLT2, hits give low values 1 | S. cerevisiae deletion strains, locus YHR079C, strain IRE1 (second series), hits give low values 1.01 | S. cerevisiae deletion strains, locus YHR094C, strain hxt1, hits give low values 1.02 | S. cerevisiae deletion strains, locus YHR129C, strain ARP1, hits give low values 1.01 | S. cerevisiae deletion strains, locus YHR200W, strain rpn10, hits give low values 1.01 | S. cerevisiae deletion strains, locus YIL066C, strain RNR3, hits give low values 1.01 | S. cerevisiae deletion strains, locus YIL073C, strain SPO22, hits give low values 1.04 | S. cerevisiae deletion strains, locus YIL125W, strain kgd1, hits give low values 1.01 | S. cerevisiae deletion strains, locus YIR030C, strain dcg1, hits give low values 0.999 | S. cerevisiae deletion strains, locus YJL095W, strain BCK1, hits give low values 1.08 | S. cerevisiae deletion strains, locus YJL134W, strain LCB3, hits give low values 1 | S. cerevisiae deletion strains, locus YJL168C, strain set2, hits give low values 1.02 | S. cerevisiae deletion strains, locus YJL187C, strain SWE1 (second series), hits give low values 1.03 | S. cerevisiae deletion strains, locus YJR043C, strain POL32, hits give low values 0.99 | [2] 1.01 | S. cerevisiae deletion strains, locus YKL009W, strain mrt4, hits give low values 1.01 | S. cerevisiae deletion strains, locus YKL068W, hits give low values 1 | S. cerevisiae deletion strains, locus YKL085W, strain MDH1 (second series), hits give low values 1.01 | S. cerevisiae deletion strains, locus YKL085W, strain MDH1, hits give low values 1.01 | S. cerevisiae deletion strains, locus YKR001C, strain vps1, hits give low values 0.998 | S. cerevisiae deletion strains, locus YLR039C, strain RIC1, hits give low values 1.04 | S. cerevisiae deletion strains, locus YLR058C, strain SHM2, hits give low values 1.01 | S. cerevisiae deletion strains, locus YLR102C, strain apc9, hits give low values 1.01 | S. cerevisiae deletion strains, locus YLR262C, strain YPT6, hits give low values 1.07 | S. cerevisiae deletion strains, locus YLR268W, strain sec22, hits give low values 0.99 | S. cerevisiae deletion strains, locus YLR342W, strain FKS1 (second series), hits give low values 1.02 | S. cerevisiae deletion strains, locus YLR371W, strain rom2, hits give low values 0.984 | S. cerevisiae deletion strains, locus YLR418C, strain cdc73, hits give low values 1.08 | S. cerevisiae deletion strains, locus YML016C, strain PPZ1, hits give low values 1 | S. cerevisiae deletion strains, locus YML032C, strain rad52, hits give low values 1 | S. cerevisiae deletion strains, locus YML124C, strain tub3, hits give low values 1 | S. cerevisiae deletion strains, locus YMR078C, strain ctf18, hits give low values 1.01 | S. cerevisiae deletion strains, locus YMR223W, strain ubp8, hits give low values 1.01 | S. cerevisiae deletion strains, locus YMR263W, strain SAP30, hits give low values 1.02 | [3] 0.978 | S. cerevisiae deletion strains, locus YNL067W, strain RPL9B, hits give low values 1.02 | S. cerevisiae deletion strains, locus YNL153C, strain GIM3, hits give low values 1.03 | S. cerevisiae deletion strains, locus YNL233W, strain BNI4, hits give low values 1.03 | S. cerevisiae deletion strains, locus YNL250W, strain rad50, hits give low values 1.01 | S. cerevisiae deletion strains, locus YNL271C, strain bni1, hits give low values 1.01 | S. cerevisiae deletion strains, locus YNL298W, strain CLA4, hits give low values 0.995 | S. cerevisiae deletion strains, locus YNL307C, strain MCK1, hits give low values 1.03 | S. cerevisiae deletion strains, locus YNR052C, strain pop2, hits give low values 1.01 | S. cerevisiae deletion strains, locus YOL006C, strain TOP1, hits give low values 1 | S. cerevisiae deletion strains, locus YOL012C, strain htz1 1.6 | S. cerevisiae deletion strains, locus YOL147C, strain pex11, hits give low values 1.01 | S. cerevisiae deletion strains, locus YOR061W, strain CKA2, hits give low values 0.994 | S. cerevisiae deletion strains, locus YOR069W, strain VPS5, hits give low values 1.01 | S. cerevisiae deletion strains, locus YOR136W, strain idh2, hits give low values 1 | S. cerevisiae deletion strains, locus YOR144C, strain elg1, hits give low values 1 | S. cerevisiae deletion strains, locus YOR184W, strain ser1, hits give low values 0.986 | S. cerevisiae deletion strains, locus YOR316C, strain cot1, hits give low values 1 | S. cerevisiae deletion strains, locus YPR119W, strain clb2, hits give low values 1.02 | S. cerevisiae deletion strains, locus YPR141C, strain kar3, hits give low values 1.01 | S. cerevisiae deletion strains, locus YPR163C, strain tif3, hits give low values 1.02 | S. cerevisiae deletion strains, locus YPR167C, strain met16, hits give low values 1.02 | S. cerevisiae deletion strains, strain wtn01, hits give low values 0.974 | S. cerevisiae strains, strain wild type, hits give low values 1.01
